# From PubChem BioAssay (NCATS)
# Inconclusive results are not listed. Where a call stands in place of a potency, no number is given. The source made the active and inactive calls. The call rests on the fitted dose curve; in most records, active means well fitted inhibition curve with a large enough effect; inconclusive means small, poorly fitted or top-dose-only effect; inactive means flat fitted curve, though single readings scatter.
# Columns and labels:
# Experiment in all cases: qHTS profiling for inhibitors of Plasmodium falciparum proliferation (AID 504749); further: nearly all actives have a fitted effect of over 60% in size
# Settings in all cases: P. falciparum in erythrocytes, SYBR Green DNA, 72 h; series mostly up to 28.7 µM
# DFO2036 = test system: DFO2036
# How it was run: (§1)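 Each compound contacts P. falciparum-infected red blood cells for 72 h at 37 C; lysis buffer (Tris, EDTA, saponin, Triton X, SYBR Green I) is added and fluorescence measured next morning; values normalized to controls.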
# DIV14 = test system: DIV14
# How it was run: as §1
# DIV17 = test system: DIV17
# How it was run: as §1
# DIV30 = test system: DIV30
# How it was run: as §1
# Dd2 = test system: Dd2
# How it was run: as §1
# ECU = test system: ECU
# How it was run: as §1
# FAB9 = test system: FAB9
# How it was run: as §1
# GB4 = test system: GB4
# How it was run: as §1
# HB3 = test system: HB3
# How it was run: as §1
# ICS = test system: ICS
# How it was run: as §1
# Potency means the concentration at half of the fitted maximal effect.
SMILES,Potency (DFO2036),Potency (DIV14),Potency (DIV17),Potency (DIV30),Potency (Dd2),Potency (ECU),Potency (FAB9),Potency (GB4),Potency (HB3),Potency (ICS)
N[C@@H](C(=O)N[C@@H]1C(=O)N2C(C(=O)O)=C(Cl)CS[C@H]12)c1ccccc1,inactive,inactive,inactive,inactive,inactive,inactive,inactive,inactive,inactive,inactive
O=NN(CCCl)C(=O)NC1CCCCC1,inactive,inactive,inactive,inactive,inactive,inactive,inactive,inactive,inactive,inactive
COc1ccc(-c2ccc3cc(C(=O)O)ccc3c2)cc1C12CC3CC(CC(C3)C1)C2,inactive,inactive,inactive,inactive,inactive,inactive,inactive,inactive,inactive,
COC(=O)Nc1nc2ccc(Sc3ccccc3)cc2[nH]1,inactive,inactive,inactive,inactive,inactive,inactive,inactive,inactive,inactive,inactive
C#CCN[C@@H]1CCc2ccccc21,inactive,inactive,inactive,inactive,inactive,inactive,inactive,inactive,inactive,inactive
O=S(=O)(O)CCS,inactive,inactive,inactive,inactive,inactive,inactive,inactive,inactive,inactive,inactive
CN(CCOc1ccc(CC2SC(=O)NC2=O)cc1)c1ccccn1 (stereo not drawn),inactive,inactive,inactive,inactive,inactive,inactive,inactive,inactive,inactive,inactive
CNC1CCCN(c2c(F)cc3c(=O)c(C(=O)O)cn(C4CC4)c3c2OC)C1 (stereo not drawn),inactive,inactive,inactive,inactive,inactive,inactive,inactive,inactive,inactive,inactive
Cc1cccc(N(C)C(=S)Oc2ccc3ccccc3c2)c1,inactive,inactive,inactive,inactive,inactive,inactive,inactive,inactive,inactive,inactive
CC(C)NCC(O)c1ccc(NS(C)(=O)=O)cc1 (stereo not drawn),inactive,inactive,inactive,inactive,inactive,inactive,inactive,inactive,inactive,inactive
Nc1ccc(S(=O)(=O)Nc2ccccn2)cc1,inactive,inactive,inactive,inactive,inactive,inactive,inactive,inactive,inactive,inactive
CCN(C)C(=O)Oc1cccc([C@H](C)N(C)C)c1,inactive,inactive,inactive,inactive,inactive,inactive,inactive,inactive,inactive,inactive
COc1cc([C@@H]2c3cc4c(cc3[C@H](O)[C@H]3COC(=O)[C@H]23)OCO4)cc(OC)c1OC,2820 nM (active),2130 nM (active),1690 nM (active),6750 nM (active),2240 nM (active),3550 nM (active),6310 nM (active),3380 nM (active),1780 nM (active),891 nM (active)
COc1cc(NCc2ccc3nc(N)nc(N)c3c2C)cc(OC)c1OC,355 nM (active),169 nM (active),239 nM (active),4780 nM (active),631 nM (active),5 nM (active),4.5 nM (active),1.5 nM (active),31.6 nM (active),794 nM (active)
Cc1cccc(Nc2ccncc2S(=O)(=O)NC(=O)NC(C)C)c1,inactive,inactive,inactive,inactive,inactive,inactive,inactive,inactive,inactive,inactive
O=c1cc(O)c(Cl)c[nH]1,inactive,inactive,inactive,inactive,inactive,inactive,inactive,inactive,inactive,inactive
CCCN[C@H]1CCc2nc(N)sc2C1,inactive,inactive,inactive,inactive,inactive,inactive,inactive,inactive,inactive,inactive
CC[C@H](NC(C)C)[C@H](O)c1ccc(O)c2[nH]c(=O)ccc12,inactive,inactive,inactive,,inactive,inactive,inactive,inactive,inactive,inactive
NC(=O)N1c2ccccc2CC(=O)c2ccccc21,inactive,inactive,inactive,inactive,inactive,inactive,inactive,inactive,inactive,inactive
C[C@@H](NCCCc1cccc(C(F)(F)F)c1)c1cccc2ccccc12,11200 nM (active),6010 nM (active),5360 nM (active),7570 nM (active),5010 nM (active),3160 nM (active),inactive,12000 nM (active),12600 nM (active),1780 nM (active)
